Test results: the antibiotic and cytotoxicity screens of Wong et al. (2023)
Out of some 39,000 compounds screened, about 3,300 (8.5%) were called active. Only a selection was taken, and actives are over-represented in it overall.

Test system: HepG2
Assay: cytotoxicity call (relative viability < 0.9)
Conditions: 10 µM

| SMILES | cytotoxicity call |
| --- | --- |
| COc1ccc(NC(=O)N(C)C[C@H]2OCCCC[C@@H](C)Oc3ccc(NC(=O)C4CCCCC4)cc3C(=O)N([C@H](C)CO)C[C@@H]2C)cc1 | inactive |
| C[C@@H]1CN([C@H](C)CO)S(=O)(=O)c2ccc(C#Cc3ccccc3)cc2O[C@@H]1CN(C)C(=O)CN(C)C | active |
| C[C@@H]1CCCCO[C@@H](CN(C)CC2CC2)[C@H](C)CN([C@@H](C)CO)C(=O)c2cc(NC(=O)Nc3ccc(C(F)(F)F)cc3)ccc2O1 | inactive |
| Cc1noc(C)c1S(=O)(=O)N(C)C[C@@H]1Oc2ccc(NC(=O)CCCN(C)C)cc2C(=O)N([C@@H](C)CO)C[C@@H]1C | inactive |
| O=C(NCCO[N+](=O)[O-])c1cccnc1 [listing 2 of 2 here] | inactive |
| Cc1cnc(CNC(=O)c2c(=O)c3ccc(N4CCCN(C)CC4)nc3n3c2sc2ccccc23)cn1 | inactive |
| C[C@@H]1CN([C@H](C)CO)C(=O)c2cc(NC(=O)CCC(F)(F)F)ccc2O[C@@H](C)CCCCO[C@H]1CN(C)Cc1ccc(C(=O)O)cc1 | inactive |
| C[C@H]1CN([C@@H](C)CO)C(=O)c2cccc(NS(=O)(=O)c3cn(C)cn3)c2O[C@H]1CN(C)C(=O)NC1CCCCC1 | inactive |
| C[C@H]1CN([C@@H](C)CO)C(=O)c2cccc(NS(=O)(=O)c3cccs3)c2O[C@H]1CN(C)S(C)(=O)=O | inactive |
| CCS(=O)(=O)Nc1ccc2c(c1)C(=O)N(C)C[C@@H](OC)[C@@H](C)CN(Cc1ccccn1)[C@H](C)CO2 | inactive |
| COc1ccc(NC(=O)Nc2ccc3c(c2)C(=O)N([C@@H](C)CO)C[C@@H](C)[C@H](CN(C)C(=O)Nc2ccccc2)OCCCC[C@@H](C)O3)cc1 | inactive |
| COc1ccc2cc1Oc1ccc(cc1)C[C@H]1c3c(cc4c(c3Oc3cc5c(cc3OC)CCN(C)[C@@H]5C2)OCO4)CCN1C | inactive |
| COc1ccc(S(=O)(=O)N2C[C@@H](O)COC[C@@H]3O[C@H](CC(=O)NCc4ccc(Cl)c(Cl)c4)CC[C@H]32)cc1 | inactive |
| C[C@@H]1CN([C@@H](C)CO)S(=O)(=O)c2ccc(C#CCN(C)C)cc2O[C@H]1CN(C)Cc1ccccn1 | inactive |
| C[C@@H]1CN([C@H](C)CO)C(=O)c2cc(NC(=O)Cc3cn(C)c4ccccc34)ccc2O[C@@H]1CN(C)Cc1ccc(Cl)c(Cl)c1 | active |
| C[C@H](CO)N1C[C@H](C)[C@@H](CN(C)C(=O)C2CCCCC2)OCCCC[C@H](C)Oc2ccc(NC(=O)Nc3ccccc3)cc2C1=O | inactive |
| Cc1ccc(S(=O)(=O)N(C)C[C@H]2Oc3ccc(NS(C)(=O)=O)cc3CC(=O)N([C@H](C)CO)C[C@@H]2C)cc1 | inactive |
| O=C(/C=C/c1ccccc1)c1ccc(O[C@@H]2O[C@H](CO)[C@@H](O)[C@H](O)[C@H]2O)cc1O | inactive |
| C[C@H]1CN([C@@H](C)CO)C(=O)Cc2cc(NC(=O)Cc3ccccc3)ccc2O[C@H]1CN(C)Cc1ccc(Cl)c(Cl)c1 | active |
| Nc1ccccc1S(N)(=O)=O | inactive |
| C[C@H]1CN([C@@H](C)CO)C(=O)c2cccc(NS(C)(=O)=O)c2O[C@H]1CN(C)C(=O)NC1CCCCC1 | inactive |

| SMILES | cytotoxicity call |
| --- | --- |
| Cc1ccc(S(=O)(=O)N(C)C[C@@H]2Oc3ccc(NC(=O)Nc4ccc(C(F)(F)F)cc4)cc3CC(=O)N([C@@H](C)CO)C[C@@H]2C)cc1 | active |
| C[C@@H]1CN([C@H](C)CO)C(=O)c2cccc(NC(=O)c3cnccn3)c2O[C@@H]1CN(C)Cc1ccc(C(=O)O)cc1 | inactive |
| COc1cccc(S(=O)(=O)Nc2ccc3c(c2)OC[C@H](C)N(C(=O)Cc2cccnc2)C[C@H](C)[C@@H](OC)CN(C)C3=O)c1 | inactive |
| COc1ccc(S(=O)(=O)Nc2ccc3c(c2)C(=O)N([C@H](C)CO)C[C@H](C)[C@@H](CN(C)C(=O)C2CCCCC2)OCCCC[C@H](C)O3)cc1 | inactive |
| C[C@H]1CN([C@@H](C)CO)C(=O)Cc2cc(NC(=O)c3ccncc3)ccc2O[C@@H]1CN(C)S(=O)(=O)c1cccs1 | inactive |
| COc1ccc(NC(=O)Nc2ccc3c(c2)C(=O)N([C@@H](C)CO)C[C@@H](C)[C@@H](CN(C)CC2CCCCC2)OCCCC[C@H](C)O3)cc1 | inactive |
| C[C@@H]1CN([C@H](C)CO)C(=O)c2cc(C#Cc3cccnc3)cnc2O[C@@H]1CN(C)Cc1ccc(F)cc1 | inactive |
| C[C@@H]1CN([C@@H](C)CO)C(=O)c2c(c3ccccc3n2C)-c2ccccc2CO[C@H]1CN(C)C(=O)Nc1ccccc1 | inactive |
| COCC(=O)N1CC[C@]2(CC1)CN([C@H](CO)c1[nH]c3cc(ccc3c12)OC)C(=O)Nc1ccccc1F | inactive |
| O=S1(=O)CC[C@H](N2CCOCC2)C1 | inactive |
| Cc1noc(C)c1S(=O)(=O)Nc1ccc2c(c1)C(=O)N([C@@H](C)CO)C[C@@H](C)[C@@H](CN(C)C(=O)Nc1cccc3ccccc13)OCCCC[C@H](C)O2 | inactive |
| NNC(=O)CNc1ccc2c(c1)OCO2 | inactive |
| CC(C)(O/N=C(\C(=O)N[C@@H]1C(=O)N2C(C(=O)O)=C(C[N+]3(CCNC(=O)c4ccc(O)c(O)c4Cl)CCCC3)CS[C@H]12)c1csc(N)n1)C(=O)O | inactive |
| C[C@@H]1CCCCO[C@@H](CN(C)C(=O)Nc2ccc(F)cc2)[C@H](C)CN([C@H](C)CO)C(=O)c2cc(NC(=O)C3CCCCC3)ccc2O1 | inactive |
| CC(C)(C)S(=O)N1Cc2cc(C(=O)NCc3ccc(Oc4ccccc4)cc3)nc(-c3cccc(C#CCC4CCCC4)c3)c2[C@@H]1CCO (stereo partly drawn) | inactive |
| COc1ccc([Si](C)(C)[C@@H]2[C@@H](CC(=O)N(CCO)Cc3ccccc3)O[C@]3(C(=O)N(Cc4cccc(N5CCOC5=O)c4)c4ccccc43)[C@H]2C)cc1 | inactive |
| COc1ccc(S(=O)(=O)N(C)C[C@H]2OCCCC[C@@H](C)Oc3ccc(NC(=O)Nc4ccc5c(c4)OCO5)cc3C(=O)N([C@@H](C)CO)C[C@@H]2C)cc1 | active |
| COc1cccc(S(=O)(=O)Nc2ccc3c(c2)[C@H]2C[C@H](CC(=O)N4CCCCC4)O[C@H](CO)[C@H]2O3)c1 | inactive |
| O=C(C[C@H]1CC[C@H]2[C@@H](COC[C@@H](O)CN2C(=O)c2ccc(F)cc2)O1)NCCCN1CCOCC1 | inactive |
| C[C@@H]1CN([C@@H](C)CO)C(=O)c2cc(NC(=O)C3CCCCC3)ccc2O[C@@H](C)CCCCO[C@@H]1CN(C)S(=O)(=O)c1ccc(Cl)cc1 | inactive |
| C[C@H](CO)N1C[C@H](C)[C@H](CN(C)Cc2ccc(Oc3ccccc3)cc2)Oc2ccc(NC(=O)CCCN(C)C)cc2CC1=O | inactive |

| SMILES | cytotoxicity call |
| --- | --- |
| C[C@@H]1CN([C@H](C)CO)S(=O)(=O)c2ccc(C#CC3(O)CCCC3)cc2O[C@@H]1CN(C)C(=O)c1cccnc1 | inactive |
| CO[C@H]1C[C@@H](C[C@@H](C)[C@H]2CC(=O)[C@H](C)/C=C(\C)[C@@H](O)[C@H](OC)C(=O)[C@H](C)C[C@H](C)/C=C/C=C\C=C(C)[C@H](OC)C[C@@H]3CC[C@@H](C)[C@@](O)(O3)C(=O)C(=O)N3CCCC[C@H]3C(=O)O2)CC[C@H]1OC(=O)C(C)(CO)CO | active |
| OC[C@H]1O[C@@H](n2cnc3c(NCc4ccco4)ncnc32)[C@H](O)[C@@H]1O | active |
| C[C@H]1CN([C@@H](C)CO)C(=O)c2cccc(NC(=O)CCCCCC(=O)Nc3ccccc3N)c2O[C@@H]1CN(C)S(=O)(=O)c1cn(C)cn1 | inactive |
| O=c1[nH]c2ccccc2c2ccccc12 | inactive |
| C[C@H](CO)N1C[C@H](C)[C@@H](CN(C)C(=O)NC2CCCCC2)OCCCC[C@H](C)Oc2ccc(NC(=O)c3ccccc3)cc2C1=O | active |
| COc1cccc(S(=O)(=O)Nc2ccc3c(c2)[C@H]2C[C@H](CC(=O)NC4CCCCC4)O[C@H](CO)[C@H]2O3)c1 | inactive |
| Cc1noc(C)c1NC(=O)Nc1ccc2c(c1)C(=O)N([C@@H](C)CO)C[C@H](C)[C@@H](CN(C)Cc1ccc(Cl)c(Cl)c1)OCCCC[C@H](C)O2 | inactive |
| C[C@@H]1CN([C@@H](C)CO)C(=O)c2cc(NC(=O)Nc3ccccc3)ccc2O[C@@H]1CN(C)Cc1ccc(-c2ccccc2)cc1 | active |
| COc1ccc(NC(=O)N(C)C[C@@H]2Oc3ccc(NS(=O)(=O)c4cn(C)cn4)cc3CC(=O)N([C@H](C)CO)C[C@H]2C)cc1 | inactive |
| CC(C)NC(=O)N(C)C[C@H]1Oc2ccc(NS(=O)(=O)c3ccc(F)cc3)cc2C(=O)N([C@@H](C)CO)C[C@H]1C | inactive |
| C[C@H]1CN([C@@H](C)CO)C(=O)Cc2cc(N(C)C)ccc2O[C@@H]1CN(C)S(=O)(=O)c1cn(C)cn1 | inactive |
| C[C@@H]1CCCCO[C@H](CN(C)C(=O)Nc2ccccc2)[C@H](C)CN([C@@H](C)CO)C(=O)c2cc(NS(=O)(=O)c3cccs3)ccc2O1 | inactive |
| NS(=O)(=O)c1ccc(CCn2ccn(CC(=O)NCCC3=CCCCC3)c(=O)c2=O)cc1 | inactive |
| Cc1ccc(S(=O)(=O)N(c2cccc(-n3cc(CCC(=O)NO)nn3)c2)S(=O)(=O)c2ccc(C)cc2)cc1 | active |
| COCCCN(C[C@]1(O)CC[C@H]2C3=CC=C4C[C@@H](O)CC[C@]4(C)[C@@H]3CC[C@@]21C)C(=O)O[C@H]1C[C@@H](C)CC[C@@H]1C(C)C | inactive |
| C[C@@H]1CN([C@@H](C)CO)C(=O)c2cc(NC(=O)Cc3ccccc3)ccc2O[C@@H](C)CCCCO[C@@H]1CN(C)S(=O)(=O)c1cccs1 | inactive |
| O=C(NCCO[N+](=O)[O-])c1cccnc1 [listing 1 of 2 here] | active |
| C[C@@H]1CCCCO[C@@H](CN(C)C)[C@H](C)CN([C@@H](C)CO)C(=O)c2cc(NC(=O)Nc3ccc(C(F)(F)F)cc3)ccc2O1 | inactive |
| O=C(C[C@@H]1CC[C@@H]2[C@H](COC[C@H](O)CN2C(=O)Nc2cccc(Cl)c2)O1)NCCCN1CCOCC1 | inactive |
| CC(C)[C@H](NC=O)C(=O)OC[C@H](O)[C@H](O)[C@H](O)[C@H](O)COC(=O)[C@H](NC=O)C(C)C | inactive |
